This is an account of results in PubChem BioAssay (NCATS).

Assay [1] is described as follows: qHTS for Inhibitors of the Functional Ribonucleoprotein Complex (vRNP) of Lassa (LASV) Arenavirus: LASV Primary Screen - GLuc reporter signal (AID 1347082; calls by dose curve; tested in HEK293 reporter line; also: nearly all actives have a fitted effect of over 60% in size; also: potency is read from the fitted curve at half-maximal effect). (In general: Quantitative high-throughput screening tests each substance at several concentrations.)
Assay [2] in a line: qHTS for Inhibitors of the Functional Ribonucleoprotein Complex (vRNP) of Lassa (LASV) Arenavirus: Viability assay - alamar blue signal for LASV Primary Screen (AID 1347083; calls by dose curve; tested in HEK293 reporter line; also: nearly all actives have a fitted effect of over 80% in size; also: potency is read from the fitted curve at half-maximal effect).
Assay [3] can be described thus: qHTS for Inhibitors of the Functional Ribonucleoprotein Complex (vRNP) of Lymphocytic Choriomeningitis Arenaviruses (LCMV): Viability assay - alamar blue signal for LCMV Primary Screen (AID 1347085; calls by dose curve; tested in HEK293 reporter line; also: nearly all actives have a fitted effect of over 80% in size; also: potency is read from the fitted curve at half-maximal effect).
The target in assay [4] is Nucleoprotein (Lymphocytic choriomeningitis virus (strain Armstrong)) (UniProt P09992). Kind of assay: qHTS for Inhibitors of the Functional Ribonucleoprotein Complex (vRNP) of Lymphocytic Choriomeningitis Arenaviruses (LCMV): LCMV Primary Screen - GLuc reporter signal (AID 1347086). Also: nearly all actives have a fitted effect of over 70% in size. Also: potency is read from the fitted curve at half-maximal effect.
Assay [5] in a line: Cytotoxicity counterscreen for inhibitors of SARS-CoV-2 cell entry (AID 1645845). Also: nearly all actives have a fitted effect of over 50% in size. The procedure, abridged:
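Counterscreen run in the same HEK293-ACE2 line as the pseudotyped-particle entry assay, without particles. Viability after 48 h at 37 C was read as ATP luminescence, scaled between cell-containing and cell-free wells.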

For assay [6], the target named is Cytochrome P450 3A4 (Homo sapiens) (UniProt P08684). Description: qHTS Assay for Inhibitors and Substrates of Cytochrome P450 3A4 (AID 884; active = well fitted curve in the direction sought with a large enough effect; an effect the other way counts as inactive or inconclusive; also: nearly all actives have a fitted effect of over 50% in size; also: potency is read from the fitted curve at half-maximal effect). The procedure, abridged:
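Luminescent readout of luciferin produced by CYP3A4 (20 nM) dealkylation of Luciferin-PPXE, 25 uM (its KM). NADPH-driven reaction ran 60 min at RT after 10 min compound preincubation; data scaled to 57 uM ketoconazole as 100% inhibition.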

Assay [7] can be described thus: Confirmation and Secondary Assay for Modulators of Hemoglobin Beta Chain Splicing at IVS2 705 locus (AID 930; active = well fitted curve in the direction sought with a large enough effect; an effect the other way counts as inactive or inconclusive;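 also: HeLa cells stably expressing the EGFP-705 splicing reporter; % of control where 0% means no effect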). The method in brief: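 Assay measures total GFP intensity per well in HeLa EGFP-705 cells after 2 days with compound; mis-splicing normally truncates EGFP, so fluorescence indicates corrected splicing.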
Assay [8] can be described thus: qHTS Assay for Lipid Storage Modulators (AID 1519). The note with it: Drosophila S3 cells, BODIPY lipid droplet/cell ratio, laser cytometry, cells loaded with oleic acid; for activity change, negative = inhibition: at 57.5 µM (top of the series). The method in brief: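 Cells seeded at 5,000 per well were treated with compounds over a concentration series and loaded with oleic acid (400 uM, as added). Lipid droplet fluorescence (488 nm excitation, 500-530 nm channel) was read by laser-scanning cytometry and normalized to 20 uM Triacsin C.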

The nature of assay [9]: AP1 Signaling Pathway (AID 357; active = well fitted curve in either direction with a large enough effect, not every such curve was filed as active;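 also: ME-180 reporter cells stimulated with EGF at its EC50 level; % is scaled to controls: 0 for no effect and ±100 for the full control effect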). The method in brief:
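Titration-series screen for positive or negative modulators of EC50 EGF-induced signaling in ME-180 cells carrying an AP-1-driven beta-lactamase reporter. After 5 hours at 37 degrees Celsius, CCF4 460nm/530nm emission ratio gave %Activity; AC50 values derived.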

In assay [10] the target is Cytochrome P450 1A2 (Homo sapiens) (UniProt P05177). Kind of assay: p450-cyp1a2 (AID 410). Also: potency is read from the fitted curve at half-maximal effect. The method in brief:
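O-Demethylation of luciferin 6' methyl ether by human CYP1A2 is monitored as luciferase luminescence. Substrate sits at Km (100uM); enzyme is 20nM. Values are scaled to 57 uM furafylline as maximal inhibition.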

Assay [11] can be described thus: Stat Signaling Pathway (AID 446; active = well fitted curve in either direction with a large enough effect, not every such curve was filed as active;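 also: ME-180 cervical cancer cells given 40 pM IL-6 alongside compound; SIE-controlled beta-lactamase reporter measured as 460/530 nm FRET emission ratio; % is scaled to controls: 0 for no effect and ±100 for the full control effect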). The method in brief: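 FRET read-out (405 nm excitation, 460/530 nm emission) of a beta-lactamase reporter under a STAT-inducible element in ME-180 cervical carcinoma cells. Cells with compound receive 40 pM IL-6 for 5 h. Values are normalised to AC90 stimulation and AC90 JAK-inhibitor controls.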
Assay [12] concerns the target Glucocorticoid receptor (Homo sapiens) (UniProt P04150). Description: GR-EFC Redistribution (AID 451). Also: potency is read from the fitted curve at half-maximal effect. The conditions noted are these: CHO-K1 GR-EFC translocation, beta-gal luminescence, 2 h. The method in brief:
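CHO-K1 cells expressing nuclear EA and GR-ED fragments of b-gal; compounds titrated up to 46 uM final, 2 h at 37 C. GR nuclear translocation read as complemented b-gal luminescence after 1 h RT detection.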

The target in assay [13] is Mitogen-activated protein kinase 10 (Mus musculus) (UniProt Q61831). Description: JNK3 AlphaScreen Assay (AID 530; active = well fitted curve in either direction with a large enough effect, not every such curve was filed as active;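 also: kinase came from lysate of stimulated human HepG2 cells; signal reports phosphorylation of biotinylated GST-cJun 1-79 at Ser73 with 10 µM ATP; % is scaled to controls: 0 for no effect and ±100 for the full control effect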). The procedure, abridged: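 Activity was read by AlphaScreen after JNK3-containing HepG2 lysate (cytokine pre-activated) phosphorylated biotinylated GST-cJun with 10 uM ATP at room temperature. Phospho-Ser73 cJun antibody with Protein-A acceptor beads provided detection.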

Assay [14] concerns the target 3',5'-cyclic-AMP phosphodiesterase 4B (Homo sapiens) (UniProt Q07343). Description: qHTS Assay for Inhibitors of PDE-IV (AID 607; active = well fitted activation curve with a large enough effect in the main read-out, with a control signal flat, not every such curve was filed as active; also: % of control where 0% means no effect). The method in brief: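 Cell-based read-out of cAMP via a modified cyclic nucleotide-gated channel and membrane potential dye (535/590 nm) in HEK293 cells expressing PDE4 endogenously. Compounds tested up to 22.9 uM final; 100 uM RO 20-1724 reference.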

The target in assay [15] is Cytochrome P450 2D6 (Homo sapiens) (UniProt P10635). Description: qHTS Assay for Inhibitors and Substrates of Cytochrome P450 2D6 (AID 891; active = well fitted curve in the direction sought with a large enough effect; an effect the other way counts as inactive or inconclusive; also: potency is read from the fitted curve at half-maximal effect; nearly all actives have a fitted effect of over 60% in size). The procedure, abridged: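 Luminescent read-out of luciferin formed by 5 nM human CYP2D6 demethylating 30 uM Luciferin-ME EGE (Km level) over 60 min at room temperature after NADPH regeneration addition. Data normalized to full inhibition by 1.43 uM quinidine.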

The target of assay [16] is Cytochrome P450 2C19 (Homo sapiens) (UniProt P33261). Description: qHTS Assay for Inhibitors and Substrates of Cytochrome P450 2C19 (AID 899; active = well fitted curve in the direction sought with a large enough effect; an effect the other way counts as inactive or inconclusive; also: % is scaled to controls: 0 for no effect and ±100 for the full control effect; nearly all actives have a fitted effect of over 60% in size). The procedure, abridged:
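Luminescent read-out of luciferin formed from Luciferin-H EGE (10uM, equal to KM). Enzyme 5nM in 50mM KPO4; compound added, 10 min at 37C, then NADPH regenerating system for 60 min at 37C. Full inhibition defined by 57uM ketoconazole.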

A short description of assay [17]: Primary qHTS for small molecule stabilizers of the endoplasmic reticulum resident proteome: Secreted ER Calcium Modulated Protein (SERCaMP) assay (AID 1508630; active = well fitted curve in the direction sought with a large enough effect; an effect the other way counts as inactive or inconclusive; also: % is scaled to controls: 0 for no effect and ±100 for the full control effect). The procedure, abridged:
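The SH-SY5Y reporter protocol was run at 3 concentrations up to 38.3 uM (primary) or 11 concentrations (follow-up): 16 h compound, 100 nM thapsigargin for 4 h, then extracellular luciferase luminescence.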

Assay [18] has as its target Cytochrome P450 3A4 (Homo sapiens) (UniProt P08684). Description: qHTS Assay for Activators of Cytochrome P450 3A4 (AID 885; active = well fitted curve in the direction sought with a large enough effect; an effect the other way counts as inactive or inconclusive; also: nearly all actives have a fitted effect of over 65% in size). The method in brief:
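Luminescent readout of luciferin formed from 25 uM Luciferin-PPXE (KM level) by 20 nM CYP3A4 in 200 mM KPO4, with 60 min NADPH-driven reaction at room temperature after 10 min compound exposure. Ketoconazole (57 uM) defined 100% inhibition.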

A short description of assay [19]: Confirmatory qHTS to identify inhibitors of SARS-CoV-2 cell entry (AID 1645844). Also: potency is read from the fitted curve at half-maximal effect; nearly all actives have a fitted effect of over 45% in size. The method in brief:
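HEK293-ACE2, overnight seeding; cpd 1 h, 37C/5% CO2; + SARS-CoV-2-S MLV PP (Wuhan-Hu-1, ΔC19); 48 h; Bright-Glo luminescence. Data normalised to S PP and bald PP wells.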

Assay [20] is described as follows: VSVG counterscreen qHTS to identify inhibitors of SARS-CoV-2 cell entry (AID 1645847). Also: potency is read from the fitted curve at half-maximal effect; nearly all actives have a fitted effect of over 65% in size. The method in brief:
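HEK293-ACE2 cells (Expi293F stably expressing human ACE2) were pretreated with compound for 1 h at 37 °C, then infected with MLV-based VSV-G pseudotyped particles for 48 h. Luciferase luminescence was normalized to VSV-G PP and bald PP wells.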
On the technique in general: The purpose of a counterscreen is to sort out artefacts and off-target activity.

For assay [21], the target named is DNA dC->dU-editing enzyme APOBEC-3G (Homo sapiens) (UniProt Q9HC16). Description: qHTS for inhibitors of Vif-A3G interactions: Validation (AID 588379; active = well fitted curve in the direction sought with a large enough effect; an effect the other way counts as inactive or inconclusive; also: 0% is about no effect). The method in brief: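 Yellow fluorescence (Ex 488, Em 500-530) of Vif-coexpressing HeLa A3G-eYFP cells, scanned by Acumen cytometer, reports blocked A3G degradation. Cells plated at 700/well overnight at 37 deg C before compound addition, then a further overnight compound incubation at 37 deg C.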

Assay [22] has as its target Glucocorticoid receptor (Homo sapiens) (UniProt P04150). Description: GR-GFP Redistribution (AID 450;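 active = compounds whose dose series gives a full or clear partial fitted curve of increased nuclear translocation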; also: potency is read from the fitted curve at half-maximal effect). The conditions noted are these: U2OS GR-GFP nuclear translocation, laser cytometry, 2 h.
The target in assay [23] is Rap guanine nucleotide exchange factor 3 (Homo sapiens) (UniProt O95398). Description: Confirmatory qHTS for agonist of cAMP-regulated guanine nucleotide exchange factor 3 (EPAC1) (AID 1645881; active = well fitted curve in the direction sought with a large enough effect; an effect the other way counts as inactive or inconclusive;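 also: EPAC1 catalysed release of BODIPY-GDP from Rap1B seen as fluorescence loss; nearly all actives have a fitted effect of over 75% in size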).
For assay [24], the target named is Rap guanine nucleotide exchange factor 4 (Homo sapiens) (UniProt Q8WZA2). Description: Confirmatory qHTS for agonist of cAMP-regulated guanine nucleotide exchange factor 4 (EPAC2) (AID 1645884; active = well fitted curve in the direction sought with a large enough effect; an effect the other way counts as inactive or inconclusive;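 also: nucleotide exchange releases bodipy-GDP from Rap1 and this lowers its fluorescence; % is scaled to controls: 0 for no effect and ±100 for the full control effect; nearly all actives have a fitted effect of over 65% in size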).
The target is the same in assay [25]. Description: Confirmatory qHTS for antagonist of cAMP-regulated guanine nucleotide exchange factor 4 (EPAC2) (AID 1645885; active = well fitted curve in the direction sought with a large enough effect; an effect the other way counts as inactive or inconclusive; also: potency is read from the fitted curve at half-maximal effect; nearly all actives have a fitted effect of over 25% in size).
Assay [26] concerns the target Rap guanine nucleotide exchange factor 3 (Homo sapiens) (UniProt O95398). Description: Counterscreen qHTS for antagonist of cAMP-regulated guanine nucleotide exchange factor 3 (EPAC1) (AID 1645888; active = well fitted curve in the direction sought with a large enough effect; an effect the other way counts as inactive or inconclusive;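 also: fluorescence loss as bound BODIPY-GDP is released from Rap1B; % of control where 0% means no effect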). The procedure, abridged: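 Rap1B–BODIPY-GDP (250 nM) with 50 uM GDP; compounds pin-transferred to 9.74 nM–152 uM final (activator) or from 7.32 nM upwards (inhibitor). Fluorescence Ex/Em 480/540 nm read at 5 and 30 min, then after adding cAMP or buffer, at room temperature.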

Setting [27] is: measured here: cell count channel max response.
Setting [28] is: measured here: lipid channel max response.

Several values for one entry are separate records, joined by “and”; a condition that tells them apart may be missing. Identical values can stand only once. Records with an inconclusive call do not appear. Some compounds were tested as several samples or in several runs, with calls that do not always agree. Activity calls are given as the source filed them. Unless noted, calls follow the shape of the full dose curve.

Sequence of Rap guanine nucleotide exchange factor 4 (Homo sapiens) (Q8WZA2 whole entry, looked up): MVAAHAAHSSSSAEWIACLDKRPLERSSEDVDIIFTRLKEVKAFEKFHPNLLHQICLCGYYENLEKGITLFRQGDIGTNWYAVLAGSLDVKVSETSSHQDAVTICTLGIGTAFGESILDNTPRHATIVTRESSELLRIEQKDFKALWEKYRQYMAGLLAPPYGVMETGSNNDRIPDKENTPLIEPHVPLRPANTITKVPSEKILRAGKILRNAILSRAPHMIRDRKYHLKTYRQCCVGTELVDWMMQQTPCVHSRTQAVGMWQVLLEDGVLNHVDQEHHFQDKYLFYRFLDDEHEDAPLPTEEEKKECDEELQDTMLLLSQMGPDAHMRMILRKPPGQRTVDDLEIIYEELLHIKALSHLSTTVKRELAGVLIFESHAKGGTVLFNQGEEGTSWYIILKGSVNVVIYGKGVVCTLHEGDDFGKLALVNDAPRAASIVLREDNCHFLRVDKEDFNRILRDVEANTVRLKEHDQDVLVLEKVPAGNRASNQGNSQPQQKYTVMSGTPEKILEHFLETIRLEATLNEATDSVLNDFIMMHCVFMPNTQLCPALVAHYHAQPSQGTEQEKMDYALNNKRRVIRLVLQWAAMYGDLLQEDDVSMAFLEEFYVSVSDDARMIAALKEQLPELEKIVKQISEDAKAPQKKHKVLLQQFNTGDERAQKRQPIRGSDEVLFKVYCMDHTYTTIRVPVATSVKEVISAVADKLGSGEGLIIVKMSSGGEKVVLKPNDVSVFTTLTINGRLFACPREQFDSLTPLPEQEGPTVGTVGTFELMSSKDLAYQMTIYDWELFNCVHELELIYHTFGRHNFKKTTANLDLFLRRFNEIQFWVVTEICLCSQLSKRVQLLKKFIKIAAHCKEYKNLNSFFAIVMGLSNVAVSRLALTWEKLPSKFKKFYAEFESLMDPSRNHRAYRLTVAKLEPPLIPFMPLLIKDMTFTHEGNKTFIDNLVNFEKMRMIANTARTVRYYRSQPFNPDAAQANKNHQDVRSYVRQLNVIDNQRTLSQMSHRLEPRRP
Sequence of Cytochrome P450 3A4 (Homo sapiens) (P08684 whole entry, looked up): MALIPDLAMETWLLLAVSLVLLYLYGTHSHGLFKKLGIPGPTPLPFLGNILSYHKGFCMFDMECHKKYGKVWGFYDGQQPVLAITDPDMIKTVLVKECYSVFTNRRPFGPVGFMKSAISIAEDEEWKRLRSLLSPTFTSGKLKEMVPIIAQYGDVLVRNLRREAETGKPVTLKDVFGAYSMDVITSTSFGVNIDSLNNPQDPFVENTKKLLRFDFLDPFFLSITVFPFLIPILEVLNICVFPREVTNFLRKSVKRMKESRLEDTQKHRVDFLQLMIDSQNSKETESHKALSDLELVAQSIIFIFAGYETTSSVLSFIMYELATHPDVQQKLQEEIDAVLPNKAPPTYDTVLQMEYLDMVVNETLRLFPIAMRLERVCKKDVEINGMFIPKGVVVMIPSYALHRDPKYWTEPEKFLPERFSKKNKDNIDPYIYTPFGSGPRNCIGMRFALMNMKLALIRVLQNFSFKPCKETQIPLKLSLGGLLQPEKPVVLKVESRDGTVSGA
Sequence of Rap guanine nucleotide exchange factor 3 (Homo sapiens) (O95398 whole entry, looked up): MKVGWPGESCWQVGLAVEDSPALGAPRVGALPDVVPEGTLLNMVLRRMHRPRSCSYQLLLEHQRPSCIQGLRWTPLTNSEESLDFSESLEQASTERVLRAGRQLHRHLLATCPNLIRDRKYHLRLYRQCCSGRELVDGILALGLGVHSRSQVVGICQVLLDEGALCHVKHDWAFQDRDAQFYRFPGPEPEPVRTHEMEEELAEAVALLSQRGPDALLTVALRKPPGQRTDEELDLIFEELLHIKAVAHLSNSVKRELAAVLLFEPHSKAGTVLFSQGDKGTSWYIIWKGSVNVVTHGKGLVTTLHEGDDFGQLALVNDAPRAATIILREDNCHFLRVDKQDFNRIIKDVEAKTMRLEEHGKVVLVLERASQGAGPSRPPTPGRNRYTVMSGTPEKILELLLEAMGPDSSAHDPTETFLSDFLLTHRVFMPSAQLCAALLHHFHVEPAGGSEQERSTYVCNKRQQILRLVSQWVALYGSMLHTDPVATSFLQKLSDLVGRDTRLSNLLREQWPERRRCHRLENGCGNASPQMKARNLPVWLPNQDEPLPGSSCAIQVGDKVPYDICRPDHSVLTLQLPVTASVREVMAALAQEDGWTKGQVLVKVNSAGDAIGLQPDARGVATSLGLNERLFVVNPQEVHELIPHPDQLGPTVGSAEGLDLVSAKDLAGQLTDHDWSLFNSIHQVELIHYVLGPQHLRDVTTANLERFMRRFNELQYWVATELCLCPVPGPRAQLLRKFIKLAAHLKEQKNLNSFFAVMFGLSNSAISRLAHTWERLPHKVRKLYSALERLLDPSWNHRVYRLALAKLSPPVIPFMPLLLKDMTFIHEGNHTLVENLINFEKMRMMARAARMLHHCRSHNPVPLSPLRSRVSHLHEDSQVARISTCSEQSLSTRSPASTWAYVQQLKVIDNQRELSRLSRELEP
Sequence of Glucocorticoid receptor (Homo sapiens) (P04150 whole entry, looked up, the tested form may be a part): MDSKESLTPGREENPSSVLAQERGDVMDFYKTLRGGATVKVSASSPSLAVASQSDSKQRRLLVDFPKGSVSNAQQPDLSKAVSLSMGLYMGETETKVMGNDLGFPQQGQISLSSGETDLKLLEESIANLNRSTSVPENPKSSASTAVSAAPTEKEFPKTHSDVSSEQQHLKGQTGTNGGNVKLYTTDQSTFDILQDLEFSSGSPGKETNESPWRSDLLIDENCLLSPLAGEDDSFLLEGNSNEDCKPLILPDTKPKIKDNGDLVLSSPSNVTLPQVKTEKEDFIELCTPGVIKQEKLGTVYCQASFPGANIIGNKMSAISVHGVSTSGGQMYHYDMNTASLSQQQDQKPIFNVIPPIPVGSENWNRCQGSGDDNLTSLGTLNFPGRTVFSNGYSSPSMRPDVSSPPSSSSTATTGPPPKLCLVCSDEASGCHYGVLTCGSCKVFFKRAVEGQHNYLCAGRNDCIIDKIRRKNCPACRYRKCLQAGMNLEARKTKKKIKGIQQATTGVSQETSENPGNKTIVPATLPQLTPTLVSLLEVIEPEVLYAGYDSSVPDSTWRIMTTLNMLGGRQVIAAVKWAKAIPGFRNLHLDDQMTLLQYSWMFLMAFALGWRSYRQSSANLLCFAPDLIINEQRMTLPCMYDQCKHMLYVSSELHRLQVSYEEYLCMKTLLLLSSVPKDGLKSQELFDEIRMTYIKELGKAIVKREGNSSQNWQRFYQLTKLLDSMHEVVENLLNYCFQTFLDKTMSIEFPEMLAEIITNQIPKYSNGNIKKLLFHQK
Sequence of Nucleoprotein (Lymphocytic choriomeningitis virus (strain Armstrong)) (P09992 whole entry, looked up): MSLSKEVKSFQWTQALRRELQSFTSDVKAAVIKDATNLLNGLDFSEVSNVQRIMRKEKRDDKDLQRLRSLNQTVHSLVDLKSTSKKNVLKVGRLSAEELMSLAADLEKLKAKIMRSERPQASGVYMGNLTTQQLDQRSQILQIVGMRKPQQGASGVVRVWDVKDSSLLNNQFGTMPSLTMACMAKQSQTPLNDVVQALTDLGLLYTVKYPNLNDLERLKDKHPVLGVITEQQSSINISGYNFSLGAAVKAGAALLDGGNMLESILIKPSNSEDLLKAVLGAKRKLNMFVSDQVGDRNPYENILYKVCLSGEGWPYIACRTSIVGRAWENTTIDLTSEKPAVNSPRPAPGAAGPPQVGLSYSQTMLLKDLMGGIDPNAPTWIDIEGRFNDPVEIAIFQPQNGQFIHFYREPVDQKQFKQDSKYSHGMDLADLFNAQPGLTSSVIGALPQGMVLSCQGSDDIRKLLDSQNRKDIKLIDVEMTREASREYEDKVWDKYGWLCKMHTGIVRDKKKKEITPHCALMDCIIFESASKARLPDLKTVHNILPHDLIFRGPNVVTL
Sequence of 3',5'-cyclic-AMP phosphodiesterase 4B (Homo sapiens) (Q07343 whole entry, looked up): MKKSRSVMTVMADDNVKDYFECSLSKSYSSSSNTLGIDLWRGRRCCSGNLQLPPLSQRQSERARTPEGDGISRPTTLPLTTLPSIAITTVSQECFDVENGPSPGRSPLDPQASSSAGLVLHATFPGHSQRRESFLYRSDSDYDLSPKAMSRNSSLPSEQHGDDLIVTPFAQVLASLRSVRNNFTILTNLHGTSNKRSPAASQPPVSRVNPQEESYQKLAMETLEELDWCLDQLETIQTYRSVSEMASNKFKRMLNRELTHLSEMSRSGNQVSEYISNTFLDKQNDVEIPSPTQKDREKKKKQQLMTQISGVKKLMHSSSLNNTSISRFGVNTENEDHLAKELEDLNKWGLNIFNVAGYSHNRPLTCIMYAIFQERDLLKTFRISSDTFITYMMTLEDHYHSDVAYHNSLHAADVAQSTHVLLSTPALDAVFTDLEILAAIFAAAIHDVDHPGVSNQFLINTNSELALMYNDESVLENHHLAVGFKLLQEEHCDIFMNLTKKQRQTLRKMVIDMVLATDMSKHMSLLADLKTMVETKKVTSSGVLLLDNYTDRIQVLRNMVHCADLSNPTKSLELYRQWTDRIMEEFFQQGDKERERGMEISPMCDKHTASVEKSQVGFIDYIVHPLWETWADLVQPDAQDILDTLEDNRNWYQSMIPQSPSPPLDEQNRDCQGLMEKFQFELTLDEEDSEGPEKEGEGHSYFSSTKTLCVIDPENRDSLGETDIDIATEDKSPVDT
Sequence of DNA dC->dU-editing enzyme APOBEC-3G (Homo sapiens) (Q9HC16 whole entry, looked up): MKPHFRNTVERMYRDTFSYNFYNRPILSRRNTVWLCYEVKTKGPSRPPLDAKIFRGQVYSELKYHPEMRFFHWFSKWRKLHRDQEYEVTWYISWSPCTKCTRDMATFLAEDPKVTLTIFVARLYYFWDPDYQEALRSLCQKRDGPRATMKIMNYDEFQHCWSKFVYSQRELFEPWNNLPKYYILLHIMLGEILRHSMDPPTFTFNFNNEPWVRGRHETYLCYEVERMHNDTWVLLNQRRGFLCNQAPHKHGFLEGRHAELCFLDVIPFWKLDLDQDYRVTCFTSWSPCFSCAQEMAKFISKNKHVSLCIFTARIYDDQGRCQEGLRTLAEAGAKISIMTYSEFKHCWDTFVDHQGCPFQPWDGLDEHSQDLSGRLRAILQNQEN

`C[C@H](c1ccc(F)cc1CCCC(=O)O)N(c1cc(F)ccc1F)S(=O)(=O)c1ccc(Cl)cc1`: the Potency result in [1], in [2], in assay [3], in assay [4] and in assay [5] was “inactive” throughout.

As for `O=C(O)CF`, the Potency result in [6], in assay [1], in [2], in assay [3] and in [4] was “inactive” each time. Further, the call in [7] was inactive. Further, in [8], the activity change, negative = inhibition was 3.91% (inactive). In addition, the max response in [8] (setting [27]) stood at 8.93%; in assay [8] (setting [28]), 13%.

Turning to `CC[C@@]1([C@@H]2O[C@@H]([C@H]3O[C@@](O)(CO)[C@H](C)C[C@H]3C)C[C@H]2C)CC[C@H]([C@]2(C)CC[C@]3(C[C@H](O)[C@@H](C)[C@@H]([C@@H](C)[C@@H](OC)[C@H](C)C(=O)O)O3)O2)O1`, the Potency is 0.376 µM (active) in assay [1], 3.35 µM (active) in [2], 4.21 µM (active) in [3] and 1.06 µM (active) in assay [4]. Moreover, the Potency result in assay [5] was “inactive”.

With `CC(C)c1cc(C(C)C)c(CC(=O)NS(=O)(=O)Oc2c(C(C)C)cccc2C(C)C)c(C(C)C)c1`, the Potency result in [1], in assay [2], in [3], in [4] and in [5] was “inactive” throughout.

As to `CC1=C[C@@H]2c3cccc4[nH]cc(c34)C[C@H]2N(C)C1`, the compound was classed as inactive in assay [9], in [11] and in [13]. The Potency in [10] is 3.16 µM (active); in assay [12], > 46 µM (inactive); in assay [15], 2 µM (active). Besides, the Potency entry in assay [14], in [16], in [1], in assay [2], in assay [3] and in assay [4] was “inactive” throughout. For the same compound, the Potency result in assay [17] is “inactive”.

Take `C=CC1CN2CCC1CC2C(O)c1ccnc2ccccc12` (stereo not drawn): the Potency in [6] is 25.1 µM (active) and inactive. In addition, the Potency entry in [18], in assay [1], in assay [2], in [3] and in assay [4] was “inactive” throughout. Moreover, the compound was called inactive in assay [7]. Besides, the activity change, negative = inhibition in assay [8] was 8.66% (inactive). For the same compound, the results for the max response in [8] (setting [27]) and in assay [8] (setting [28]) were 10.9% and 22.1%, respectively.

For the compound `CNC(=O)c1nn(C)c2c1C(C)(C)Cc1cnc(Nc3ccc(N4CCN(C)CC4)cc3)nc1-2`, the Potency in assay [1] is 3.43 µM (active); in assay [2], 1.09 µM (active); in assay [3], 3.85 µM (active); in [4], 3.06 µM (active); in assay [19], 3.04 µM (active); in [20] it was 4.82 µM (active).

Consider `C/C=C1/CN2CC[C@]34C(=C(C=O)[C@H]1C[C@@H]23)Nc1ccccc14`, for which the Potency result in assay [6], in assay [21], in assay [1], in assay [2], in [3] and in assay [4] was “inactive” throughout. Moreover, the activity change, negative = inhibition in assay [8] is -2.11% (inactive). Moreover, the max response in assay [8] (setting [27]) was 7.61%; in [8] (setting [28]), 5.28%.

Regarding `C[C@H](NC(=O)[C@@H](O)c1cc(F)cc(F)c1)C(=O)N[C@@H]1C(=O)N(C)c2ccccc2-c2ccccc21`, the Potency result in [1], in [2], in assay [3], in assay [4] and in assay [5] was “inactive” throughout.

Regarding `COc1cc2nccc(Oc3ccc(NC(=O)Nc4ccc(F)cc4F)c(F)c3)c2cc1OC`, the Potency entry in [1], in [2], in assay [3], in assay [4] and in [5] was “inactive” throughout.

`Clc1ccc(COC(Cn2ccnc2)c2ccc(Cl)cc2Cl)c(Cl)c1` (stereo not drawn): the call in assay [11], in assay [7], in assay [23], in [24] and in assay [26] was inactive. Further, the Potency was > 20.6 µM (inactive) in assay [22]; 49.4 µM (active) and 21.3 µM (active) in assay [25]. The Potency result in assay [18], in assay [1], in assay [2], in assay [3], in assay [4] and in [5] was “inactive” throughout. In addition, in assay [8], the activity change, negative = inhibition is 3.93% (inactive). Besides, the max response in [8] (setting [27]) is -9.24%; in assay [8] (setting [28]), -3.69%.
